# PubChem BioAssay (NCATS)
# Results filed as inconclusive are left out. Entries that show only a call come without a potency. Active and inactive are the calls of the source. The call rests on the fitted dose curve; in most records, active means well fitted cell-killing curve with a large enough effect; inconclusive means small, poorly fitted or top-dose-only effect; inactive means flat fitted curve, though single readings scatter.
# Test: Cell Viability - LYMP2-019 (AID 973); further: nearly all actives have a fitted effect of over 55% in size
# Conditions: LYMP2-019 lymphoblastoid cell line viability; series mostly up to 92.2 µM
# From the text: NIH Chemical Genomics Center [NCGC]
# NIH Molecular Libraries Screening Centers Network [MLSCN]
# National Institutes of Environmental Health Sciences [NIEHS]
# National Toxicology Program [NTP]
# We have developed a 1536-well cell-based assay for quantitative high throughput screening (qHTS) against a number of cell lines to determine in vitro cytotoxicity of small molecules. This particular assay uses a human lymphoblastoid cell line (LYMP2-019) purchased from Coriell Institute for Medical Research.
# NCGC Assay Protocol Summary:
# The CellTiter-Glo luminescent cell viability assay (Promega) is a homogeneous method to measure the number of viable cells in culture. The end point readout of this assay is based on quantitation of intracellular ATP, an indicator of metabolic activity, using the luciferase reaction. Luciferase catalyzes the oxidation of beetle Luciferin to oxyluciferin and light in the presence of ATP. The luminescent signal is proportional to amount of ATP present.
# Using the CellTiter-Glo luminescent cell viability assay, the amount of cellular ATP was measured in the lymphoblastoid cell line with complete culture medium following compound treatment for 24 hours. The assay was performed in opaque white Kalypsys 1536-well plates. In the screen, tetraoctylammonium bromide was used as positive control. Library compounds were measured for their ability to cause acute toxicity in the cell line, as reflected by a decrease in intracellular ATP levels, in a concentration-dependent manner. […] AC50 values were determined from concentration-response data modeled with the standard Hill equation.
# qHTS protocol for CellTiter Glo lymphoblastoid cellular assay
# [Step] [Parameter] [Value] [Description]
# 1. Reagent; 5 uL; 2500 lymphoblastoid cells/well
# 2. Time; 5 hr; 37 C incubation
# 4. Controls; 23 nL; Tetraoctylammonium bromide 6.4pM to 92 uM
# 5. Time; 24 hr; 37 C incubation
# 6. Reagent; 5 uL; CellTiter Glo reagent
# 7. Time; 30 min; Room Temperature
# 8. Detection; Luminescence; Viewlux plate reader
# Keywords: cell viability, cytotoxicity, lymphoblastoid cell line, luminescence, NTPHTS, NTPHTS_NCGC, NIEHS, DSSTox, MLSMR, MLSCN, NIH Roadmap, qHTS, NCGC
row,SMILES,Potency
1,CCOCC(=O)O,inactive
2,Nc1cc(Cl)c([N+](=O)[O-])cc1O,inactive
3,Cc1ccc(CO)cc1,inactive
4,Clc1ccc(Cl)c(Cl)c1Cl,inactive
5,Cc1ccc(C)cc1,inactive
6,O=Cc1c(Cl)cccc1Cl,inactive
7,S=C([S-])NCCNC(=S)[S-].[Zn+2],inactive
8,CC/C=C/C#N,inactive
9,CC(=O)Nc1cccc(N)c1,inactive
10,C[C@@H]1CC2(OC3C[C@@]4(C)C5=CC[C@H]6C(C)(C)C(O[C@@H]7OC[C@@H](O)[C@H](O)[C@H]7O)CC[C@@]67C[C@@]57CC[C@]4(C)C31)OC(O)C1(C)OC21 (stereo not given in full),inactive
11,Cc1ccc2ncccc2c1,inactive
12,NS(=O)(=O)O,inactive
13,O=C(O)/C=C/C(=O)O,inactive
14,C=C(C)C1CC=C(C)C(OC(C)=O)C1 (stereo not given),inactive
15,CCCCN(CCO)CCCC,inactive
16,CCCCC(=O)N(C)C,inactive
17,O=C1OC(=O)c2cc([N+](=O)[O-])ccc21,inactive
18,CCc1ccccc1,inactive
19,O=[N+]([O-])c1cccc(C(F)(F)F)c1,inactive
20,CC(C)=CCl,inactive

row,SMILES,Potency
1,O=c1[nH][nH]c(=O)c2cc([N+](=O)[O-])ccc12,inactive
2,CC=C(Cl)Cl,inactive
3,O=[N+]([O-])c1ccccc1CCO,inactive
4,Nc1ccc(F)cc1F,inactive
5,BrC/C=C/CBr,inactive
6,Cc1cc(C)cc(O)c1,inactive
7,CCCCCCC=O,inactive
8,CC(C)c1ccccc1,inactive
9,C[C@@H]1O[C@@H](O[C@@H]2[C@@H](O)[C@H](OCCc3ccc(O)c(O)c3)O[C@H](CO[C@@H]3O[C@H](CO)[C@@H](O)[C@H](O)[C@H]3O)[C@H]2OC(=O)/C=C/c2ccc(O)c(O)c2)[C@H](O)[C@H](O)[C@H]1O,inactive
10,Cc1ccccc1C#N,inactive
11,Cc1cc(C)cc([N+](=O)[O-])c1,inactive
12,CC(C)=CCC/C(C)=C/C=O,inactive
13,C[C@@H]1CC2(OC[C@]3(C)O[C@H]23)O[C@H]2C[C@@]3(C)[C@@H]4CC[C@H]5C(C)(C)C(O[C@@H]6OC[C@@H](O)[C@H](O)[C@H]6O)CC[C@@]56C[C@@]46CC[C@]3(C)[C@@H]12 (stereo not given in full),inactive
14,CC(C)=C1CCC(C)CC1=O (stereo not given),inactive
15,CC/C(C)=N/O,inactive
16,c1ccc2n[nH]nc2c1,inactive
17,C=C(C)C(=O)OCC(C)C,inactive
18,CCCCCCCCCCCCOCC1CO1 (stereo not given),inactive
19,Cc1cscn1,inactive
20,O=C1CCCCC1,inactive
